Screens deposited in PubChem by University of Kansas High Throughput Screening Laboratory.
Pf apPOL block = Pf-apPOL DNA polymerase inhibition; Recombinant Pf-apPOL, molecular beacon fluorescence, 1.5 h; inhibition, % at 10 µM; 0.25% of 210,000 active
mHTT CaM bind = mHTT-calmodulin interaction abrogation; P42858; AlphaScreen His-mHTT/GST-CaM binding, luminescence; inhibition, % at 15 µM; 3.6% of 190,000 active; AID 1671202
Target sequence (P42858 whole entry, looked up, change not shown): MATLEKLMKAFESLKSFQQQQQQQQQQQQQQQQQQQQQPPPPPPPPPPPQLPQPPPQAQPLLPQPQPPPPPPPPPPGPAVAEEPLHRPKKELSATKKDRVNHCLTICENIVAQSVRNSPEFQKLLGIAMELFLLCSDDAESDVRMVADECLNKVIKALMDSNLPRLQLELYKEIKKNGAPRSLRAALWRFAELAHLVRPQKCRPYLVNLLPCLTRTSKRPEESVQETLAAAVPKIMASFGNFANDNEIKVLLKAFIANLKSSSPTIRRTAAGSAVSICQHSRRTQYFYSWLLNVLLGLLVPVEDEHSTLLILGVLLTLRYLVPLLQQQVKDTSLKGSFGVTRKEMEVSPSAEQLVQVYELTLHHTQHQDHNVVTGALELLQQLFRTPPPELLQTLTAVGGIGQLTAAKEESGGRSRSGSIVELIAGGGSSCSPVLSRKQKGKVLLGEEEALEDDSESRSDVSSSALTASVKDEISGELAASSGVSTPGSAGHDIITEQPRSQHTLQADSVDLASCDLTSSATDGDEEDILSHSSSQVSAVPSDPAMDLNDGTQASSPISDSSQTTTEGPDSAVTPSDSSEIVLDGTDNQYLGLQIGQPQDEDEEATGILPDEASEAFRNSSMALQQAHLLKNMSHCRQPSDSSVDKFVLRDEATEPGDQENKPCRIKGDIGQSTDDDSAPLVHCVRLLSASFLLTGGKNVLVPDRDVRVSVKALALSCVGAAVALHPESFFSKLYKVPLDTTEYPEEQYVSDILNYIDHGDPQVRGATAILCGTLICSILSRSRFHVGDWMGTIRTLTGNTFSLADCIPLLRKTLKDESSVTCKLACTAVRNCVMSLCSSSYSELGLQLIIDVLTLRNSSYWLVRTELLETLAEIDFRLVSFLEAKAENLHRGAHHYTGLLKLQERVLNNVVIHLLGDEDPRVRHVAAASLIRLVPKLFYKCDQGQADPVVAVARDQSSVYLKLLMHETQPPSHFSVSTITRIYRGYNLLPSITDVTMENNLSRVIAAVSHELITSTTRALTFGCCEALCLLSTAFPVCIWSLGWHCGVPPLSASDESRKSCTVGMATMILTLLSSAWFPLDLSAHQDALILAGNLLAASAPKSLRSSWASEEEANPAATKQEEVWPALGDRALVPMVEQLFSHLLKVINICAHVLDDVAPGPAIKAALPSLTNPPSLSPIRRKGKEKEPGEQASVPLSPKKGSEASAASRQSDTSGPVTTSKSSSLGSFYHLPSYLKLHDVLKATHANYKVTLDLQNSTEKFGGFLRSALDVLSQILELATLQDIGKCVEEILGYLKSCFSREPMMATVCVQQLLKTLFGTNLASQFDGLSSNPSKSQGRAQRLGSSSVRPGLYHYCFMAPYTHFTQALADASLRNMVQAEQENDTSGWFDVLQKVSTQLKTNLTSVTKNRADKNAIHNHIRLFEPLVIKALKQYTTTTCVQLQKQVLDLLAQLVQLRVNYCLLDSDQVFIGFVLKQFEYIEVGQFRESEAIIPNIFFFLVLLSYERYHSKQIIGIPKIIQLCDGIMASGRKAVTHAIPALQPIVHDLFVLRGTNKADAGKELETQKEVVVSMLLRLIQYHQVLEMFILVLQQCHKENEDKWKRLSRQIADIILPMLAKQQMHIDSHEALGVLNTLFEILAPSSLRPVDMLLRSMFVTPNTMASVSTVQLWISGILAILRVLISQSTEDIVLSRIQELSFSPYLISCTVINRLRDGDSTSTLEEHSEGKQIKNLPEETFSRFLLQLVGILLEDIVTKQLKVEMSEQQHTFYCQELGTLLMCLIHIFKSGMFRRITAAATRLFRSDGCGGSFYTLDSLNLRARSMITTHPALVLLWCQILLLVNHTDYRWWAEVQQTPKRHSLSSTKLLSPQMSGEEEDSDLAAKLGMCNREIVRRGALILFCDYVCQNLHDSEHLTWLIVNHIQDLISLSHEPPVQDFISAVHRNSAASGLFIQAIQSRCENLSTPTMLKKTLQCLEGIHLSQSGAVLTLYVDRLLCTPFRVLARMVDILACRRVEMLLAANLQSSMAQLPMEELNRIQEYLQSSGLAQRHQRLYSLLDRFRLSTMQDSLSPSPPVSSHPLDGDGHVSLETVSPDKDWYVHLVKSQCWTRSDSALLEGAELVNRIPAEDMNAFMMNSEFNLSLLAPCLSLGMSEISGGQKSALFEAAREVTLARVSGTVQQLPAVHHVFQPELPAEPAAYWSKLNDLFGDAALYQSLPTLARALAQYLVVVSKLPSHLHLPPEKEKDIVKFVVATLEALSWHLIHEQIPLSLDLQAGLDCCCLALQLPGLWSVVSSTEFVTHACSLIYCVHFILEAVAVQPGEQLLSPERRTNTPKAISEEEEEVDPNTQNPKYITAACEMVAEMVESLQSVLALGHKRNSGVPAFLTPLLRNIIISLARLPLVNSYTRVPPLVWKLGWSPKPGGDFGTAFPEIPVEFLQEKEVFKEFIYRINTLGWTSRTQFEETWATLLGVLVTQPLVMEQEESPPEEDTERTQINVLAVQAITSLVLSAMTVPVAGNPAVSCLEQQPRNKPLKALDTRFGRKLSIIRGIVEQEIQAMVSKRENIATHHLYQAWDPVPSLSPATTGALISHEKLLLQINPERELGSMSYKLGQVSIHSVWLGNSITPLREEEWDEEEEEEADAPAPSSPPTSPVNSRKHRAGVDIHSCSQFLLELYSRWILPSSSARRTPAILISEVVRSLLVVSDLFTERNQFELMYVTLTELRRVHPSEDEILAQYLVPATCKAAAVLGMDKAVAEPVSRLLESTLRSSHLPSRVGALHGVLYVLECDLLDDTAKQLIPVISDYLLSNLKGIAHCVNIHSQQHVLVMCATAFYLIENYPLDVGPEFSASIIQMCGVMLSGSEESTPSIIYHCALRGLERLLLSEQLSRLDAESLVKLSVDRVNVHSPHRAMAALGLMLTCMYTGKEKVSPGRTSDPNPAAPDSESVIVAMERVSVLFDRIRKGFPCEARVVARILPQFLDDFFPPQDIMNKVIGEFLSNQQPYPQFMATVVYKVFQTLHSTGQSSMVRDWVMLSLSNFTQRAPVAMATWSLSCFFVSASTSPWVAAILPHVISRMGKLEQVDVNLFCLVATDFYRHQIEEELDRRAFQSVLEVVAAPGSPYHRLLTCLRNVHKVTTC
Large screens that a line does not name were inactive. An excerpt weighted towards active compounds, which were near 3.5% of everything screened. Rule as the data show it: active = inhibition above about 50%; inactive = the rest.

NC(=S)NN=Cc1ccccc1O	mHTT CaM bind 84.6
Cn1c(=O)n(Cc2ccc(Cl)c(Cl)c2)c2ccccc21	mHTT CaM bind 78
COCC(=O)N1CCC(CCOc2ccc(F)cc2)CC1	none
O=S(=O)(Nc1ccc2c(c1)OC1(CCCC1)O2)c1ccc2c(c1)Cc1ccccc1-2	mHTT CaM bind 63 (no result: Pf apPOL block)
O=C1NC(c2ccccc2[N+](=O)[O-])Nc2sc3c(c21)CCCC3 (stereo not given)	mHTT CaM bind 58
CCOc1ccc(NC(=O)Nc2nnc(-c3ccco3)s2)cc1	none
CN(CC(=O)NC1CCCCCC1)S(=O)(=O)c1ccc2[nH]c3c(c2c1)CCCC3	mHTT CaM bind 59
CC(C)N1CCC2(CC1)N=C(c1ccccc1O)CC(c1ccccc1O)N2 (stereo not given)	none
N#Cc1c(C(F)(F)F)cc(-c2ccccc2)nc1SCC(N)=O	Pf apPOL block 65
COc1ccc(OCC2CN(C(=O)c3ccc(C)cc3)CCO2)cc1 (stereo not given)	none
COc1ccc(-c2ccc([C@H]3[C@@H]4C=CCC[C@@]4(C)C(=O)N3Cc3ccccc3)c(F)c2)cc1OC	none
O=C(CC1CCCCC1)NCc1ccc2[nH]c3c(c2c1)CCCC3	mHTT CaM bind 92
COc1ccc(CNC(=O)Cn2nc3c(c2NC(=O)Cc2cccs2)CSC3)cc1	mHTT CaM bind 66.3
Cc1ccc(NC(=O)CSc2nc3nc(C)cc(C)c3c(=O)[nH]2)c(C)c1	none
COc1cccc(OC)c1C(=O)NCC(c1cccs1)N(C)C (stereo not given)	none
CSc1ccccc1NC(=O)Cc1csc(NC(=O)c2ncccn2)n1	mHTT CaM bind 100
Cc1ncc(CO)c2cc(C(=O)Nc3cccc(Cl)c3Cl)c(=N)oc12	none
O=C(COc1cccc(Cl)c1)NCc1ccco1	none
CN(C)c1ccc(-c2ccc3oc(C4CCCN4C(=O)C4CC4)nc3c2)cc1 (stereo not given)	mHTT CaM bind 89
CCOc1ccc(NC(=O)C2CCCN(c3nnc4ccccn34)C2)cc1 (stereo not given)	none
Cc1cc2[nH]c(C(=O)Nc3c(F)cccc3F)c(CN3CCCC3)c2s1	mHTT CaM bind 56
COc1cccc(C(=O)Nc2nnc(C3CC(=O)N(c4ccc(Cl)cc4)C3)o2)c1 (stereo not given)	none
CCCN1c2ccccc2-c2c(ssc2=S)C1(C)C	none (no result: Pf apPOL block)
CCC(=O)Nc1nc(C)c(-c2csc(Nc3ccccn3)n2)s1	none
COc1ccc(NC(NC(=O)c2ccc(Cl)cc2)C(Cl)(Cl)Cl)cc1 (stereo not given)	mHTT CaM bind 57
CN1CCN(C(=O)c2ccc(N3CCNC(c4ccccc4)C3)nc2)CC1 (stereo not given)	none
CNC(=O)C1CN(C(=O)c2cccs2)CC12CCCCC2 (stereo not given)	none
O=C(Nc1cccc(Cl)c1)c1cc(S(=O)(=O)NCCc2ccc(Cl)cc2)ccc1F	mHTT CaM bind 80
COC(=O)c1ccccc1NC(=O)CSc1ncnc2c1[nH]c1ccc(F)cc12	none
CCCNC(=O)c1ccc2ncn(C)c(=O)c2c1	none
COc1ccc(OC)c(C2C3=C(CC(C)(C)CC3=O)Nc3ccc4ncccc4c32)c1 (stereo not given)	mHTT CaM bind 52.0
CCC(C)C(=O)N1CCCN(C2=NS(=O)(=O)C(c3ccc(F)cc3)=C2C)CC1 (stereo not given)	none
CN(C)CCCN(C(=O)C1=COCCO1)c1nc2ccc(Br)cc2s1	none
Cc1ccc(NC(=O)C2c3ccccc3C(=O)N(C)C2c2c[nH]c3ccccc23)c(Cl)c1 (stereo not given)	mHTT CaM bind 87
CC(NC(=O)Cn1ccc2sccc2c1=O)c1ccccc1 (stereo not given)	none
Cc1ccc(NC(=O)c2cccc3[nH]cc(CN4CCCC4)c23)cc1	none
COc1ccc(C2CCCN2C(=O)Cc2cccc(Cl)c2)cc1 (stereo not given)	none
Cc1cc2c(cc(C(=O)NCc3ccccn3)n2CC2CCC2)s1	mHTT CaM bind 57
CC1CC(=O)Nc2c1c(NC(=O)c1cc(-c3ccc(F)cc3)n[nH]1)nn2C (stereo not given)	none
CC(=O)Nc1ccc(Nc2cc(C(C)C)c(O)c(C(C)C)c2)cc1	mHTT CaM bind 74
Cc1ccccc1C(=O)N1CCC(COc2ccc(C(=O)NC(C)C)cc2)CC1	none
COC(=O)c1ccc(Oc2c(C)oc3c4c(ccc3c2=O)OCN(Cc2ccccn2)C4)cc1	mHTT CaM bind 100
CS(=O)(=O)c1cccc(C(=O)Nc2nnc(-c3ccno3)o2)c1	mHTT CaM bind 95
CCCCC(=O)N(c1ccc(OC)cc1OC)C1C=CS(=O)(=O)C1 (stereo not given)	none
O=C(Oc1cccc2cccnc12)c1c(F)cccc1F	none (no result: mHTT CaM bind)
O=S(=O)(Nc1ccc(Nc2ccccc2)cc1)c1ccc(F)cc1	mHTT CaM bind 69.3
N#CC1=C(N)OC(C2CC2)=C(n2cnc([N+](=O)[O-])n2)C1c1ccccc1 (stereo not given)	none
CCc1ccc(/C=C2\C(=O)Nc3ccc(Br)cc32)cc1	mHTT CaM bind 74
Cc1cccc(N2CC34C=CC(O3)C(C(=O)OCC(C)C)C4C2=O)c1 (stereo not given)	none
O=C(O)c1cc([N+](=O)[O-])c(C(=O)O)cc1Oc1cc(Cl)c(Cl)cc1Cl	none
CCc1ccccc1Nc1nc(-c2ccccn2)cs1	mHTT CaM bind 99.0
CN1C(=O)c2ccccc2C(C(=O)Nc2ccc(F)cc2Cl)C1c1ccc(F)cc1 (stereo not given)	none
COc1ccccc1Nc1nc(-c2cccnc2)cs1	none
CCOC1=NN(c2ccc([N+](=O)[O-])cc2)C(=O)/C1=C/c1ccc(Cl)cc1	none
CCCOc1ccccc1/C=C1\C(=O)Nc2ccc(Br)cc21	mHTT CaM bind 97.0
CCCC(=O)Nc1ccc(-c2nc3ccccc3o2)cc1	none
O=C(c1ccc(F)cc1)N1CCC(CCNS(=O)(=O)c2cccc(Cl)c2)CC1	none
Cc1cc(NC(=O)c2noc3c2CCCCC3)nn1Cc1ccc(Cl)cc1	none
COc1ccc(N2CC(c3nnc(NC(=O)Cc4cccc(F)c4)o3)CC2=O)cc1 (stereo not given)	none
CN(C)c1ccc(CN2CCc3nc(Nc4ccc5c(c4)OCO5)ncc3C2)cc1	none
CC1C(=O)N(Cc2cn(Cc3ccco3)nn2)CCS(=O)(=O)N1Cc1ccc(-c2ccc(F)nc2)cc1 (stereo not given)	none
Cc1cccc(CNC(=O)C2CCN(c3ccccc3C)C2=O)c1 (stereo not given)	none
CC(C)n1cc(C2=CCN(C(=O)Nc3ccc(Cl)cc3)CC2)c2cccnc21	none
COc1ccc(S(=O)(=O)Nc2ccc(S(=O)(=O)Nc3cc(C)ccc3C)cc2)cc1OC	none
CCC(=O)Nc1cccc(NC(=O)COc2ccc(Cl)cc2C)c1	none
CC(=Nc1ccccc1Br)c1sc2ccccc2c1O	none
O=C(CN1C(=O)c2ccccc2S1(=O)=O)N1CCCCCC1	Pf apPOL block 51
Cc1cc(C)c(NC(=O)CN(C)S(=O)(=O)c2ccc3[nH]c4c(c3c2)CCCC4)c(C)c1	none
CCOC(=O)c1ccc(NC(=O)c2nc(C)n(C3CCN(C(C)=O)CC3)c2C)cc1	none
CCOc1ccc(NS(=O)(=O)c2ccc(NS(=O)(=O)c3ccccc3)cc2)cc1	none
O=C(Nc1c2c(nn1-c1ccc(F)cc1)CS(=O)C2)c1ccco1 (stereo not given)	none
COCC(C)NC(=O)C(=O)Nc1ccc(C)cc1[N+](=O)[O-] (stereo not given)	none
COc1ccccc1NC(=O)N1CCN(C2=CC3=NC(C)CN3C=N2)CC1 (stereo not given)	none
O=C1NN(c2ccc(Br)cc2)C(=O)/C1=C/c1cc([N+](=O)[O-])c(Cl)cc1Cl	mHTT CaM bind 95
Cc1nccn1-c1cc(N2CCC(C(=O)Nc3cccc4nsnc34)CC2)ncn1	none
CN(C)CC1C(=O)N(c2ccccc2)N(c2ccccc2)C1=O	mHTT CaM bind 71.5
O=C(Nc1nnc(C2CC(=O)N(c3ccc(F)cc3)C2)o1)c1cccc(Cl)c1 (stereo not given)	none
c1ccc(C2=NN3C(C2)c2ccccc2OC3c2cccnc2)cc1 (stereo not given)	none
COc1ccc(NC(=O)N2CC(C)Oc3ccccc32)cc1OC (stereo not given)	none
COC(=O)CN1C(=O)C(=Cc2ccc(O)c(OC)c2)SC1=S	mHTT CaM bind 57.6
